# Results as given in PubChem BioAssay (NCI).
# About 79,000 compounds went through this panel and 15% of them were active in at least one assay; those are over-represented in the sample as a whole. Values without a mark were called inactive. Calls of active or inactive are those of the source. Cut-off read from the data, not from the text of the source: active = growth inhibition above about 70%; inactive = the rest.
# What was measured:
# [1] = NCI Yeast Anticancer Drug Screen. Data for the rad52 strain (AID 147);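 note: 0% = growth of vehicle-treated control cultures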; details: S. cerevisiae rad52 mutant growth inhibition, stronger effect = higher value
# Outline: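 Inhibition of yeast growth, referenced to vehicle controls, was the measured output for a strain with defective DNA damage repair.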
# [2] = NCI Yeast Anticancer Drug Screen. Data for the wt1 strain (AID 149);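 note: 0% = growth of vehicle-treated wt1 cultures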; details: S. cerevisiae wt1 strain (SPY 50644) growth inhibition, stronger effect = higher value
# Outline: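 Measured: growth of wt1 yeast under compound versus vehicle treatment, reported as inhibition.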
# [3] = NCI Yeast Anticancer Drug Screen. Data for the rad50EPP+ strain (AID 151);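 note: 0% = growth of vehicle-treated control cultures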; details: S. cerevisiae rad50 mutant strain, stronger effect = higher value
# Outline: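 Genetically defined yeast (rad50EPP+, DNA damage repair alteration) is grown with compound, and inhibition of growth is expressed relative to vehicle-treated controls.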
# [4] = NCI Yeast Anticancer Drug Screen. Data for the mgt1 strain (AID 153); details: S. cerevisiae mgt1 mutant growth inhibition, stronger effect = higher value
# Outline: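 In the mgt1 strain, test compounds were added and growth inhibition was determined relative to vehicle-treated controls.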
# [5] = NCI Yeast Anticancer Drug Screen. Data for the rad50 strain (AID 155);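 note: 0% = growth of vehicle-only cultures of the same strain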; details: S. cerevisiae rad50 strain growth inhibition, stronger effect = higher value
# Outline: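 Growth of the mutant yeast was measured after compound exposure and referenced to vehicle-treated cultures.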
# [6] = NCI Yeast Anticancer Drug Screen. Data for the mec2-1 strain (AID 157); details: S. cerevisiae mec2-1 strain, stronger effect = higher value
# Outline: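 Each compound was tested on mec2-1 yeast, a strain altered in DNA damage repair or cell cycle control. Growth inhibition is reported relative to vehicle.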
# [7] = NCI Yeast Anticancer Drug Screen. Data for the rad14 strain (AID 159);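 note: 0% = growth of vehicle-treated control cultures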; details: S. cerevisiae rad14 strain growth inhibition, stronger effect = higher value
# Outline: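 Here, inhibition of yeast growth was measured after compound exposure, using a strain with a genetic defect in DNA damage repair and vehicle-treated cultures as the reference.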
# [8] = NCI Yeast Anticancer Drug Screen. Data for the sgs1 mgt1 strain (AID 161);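 note: 0% = growth of cultures given vehicle only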; details: S. cerevisiae sgs1 mgt1 strain, stronger effect = higher value
# Outline: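 Inhibition of yeast growth, normalised to vehicle-treated controls, is reported for a strain bearing genetic alterations in DNA damage repair.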
# [9] = NCI Yeast Anticancer Drug Screen. Data for the CLN2oe strain (AID 163);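 note: 0% = growth of vehicle-only control cultures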; details: S. cerevisiae CLN2oe strain, stronger effect = higher value
# Outline: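 First, the altered yeast strain was treated with each compound; second, its growth was measured; finally, inhibition was derived by comparison with vehicle controls.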
# [10] = NCI Yeast Anticancer Drug Screen. Data for the cln2 rad14 strain (AID 165);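 note: 0% = growth equal to vehicle treated cultures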; details: S. cerevisiae cln2 rad14 strain, stronger effect = higher value
# Outline: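 Test compounds were added to cln2 rad14 yeast cultures; inhibition of growth was then determined by comparison with vehicle treatment.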
# [11] = NCI Yeast Anticancer Drug Screen. Data for the bub3 strain (AID 167); details: S. cerevisiae bub3 mutant strain, stronger effect = higher value
# Outline: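 Whole-cell yeast assay. The mutant strain was incubated with compounds, and growth inhibition was determined by comparison with vehicle-treated cells.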
# [12] = NCI Yeast Anticancer Drug Screen. Data for the wt2 strain (AID 169);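 note: 0% = growth of vehicle-treated yeast cultures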; details: S. cerevisiae wt2 strain growth inhibition, stronger effect = higher value
# Outline: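 The panel's yeast strains carry defined changes in DNA repair or cell cycle genes. Each strain is grown with compound, and growth loss is scored relative to vehicle.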
# [13] = NCI Yeast Anticancer Drug Screen. Data for the mlh1 strain (AID 171);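 note: 0% = growth of vehicle-treated control cultures of the same strain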; details: S. cerevisiae mlh1 strain growth inhibition, stronger effect = higher value
# Outline: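 Inhibition values reflect reduced yeast growth in the presence of compound, referenced to vehicle controls, using a strain chosen for its alteration in DNA repair or cell cycle control.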
# [14] = NCI Yeast Anticancer Drug Screen. Data for the sgs1 strain (AID 173);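 note: 0% = growth of vehicle-only control cultures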; details: S. cerevisiae sgs1 mutant, stronger effect = higher value
# Outline: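 Vehicle-treated cultures served as reference for growth inhibition of a yeast strain altered in DNA damage repair or cell cycle control after compound exposure.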
# [15] = NCI Yeast Anticancer Drug Screen. Data for the mlh1 rad18 strain (AID 175); details: S. cerevisiae mlh1 rad18 strain growth inhibition, stronger effect = higher value
# Outline: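 Inhibition values reflect reduced growth of mutant yeast versus vehicle-treated controls following compound exposure; the mutations affect DNA damage repair.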
# [16] = NCI Yeast Anticancer Drug Screen. Data for the rad18 strain (AID 177); details: S. cerevisiae rad18 mutant growth inhibition, stronger effect = higher value
# Outline: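 Steps: expose repair-mutant yeast to compound; measure growth; express as inhibition relative to vehicle control.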
# [17] = at 5.0 µM (retest, dose inferred, filed as 0.5)
# [18] = at 50.0 µM (retest, dose inferred, filed as 5.0)
smiles,measurement,setting,value
Cc1ccc(S/C(=C\C(=O)O)c2ccccc2)cc1,growth inhibition,[1]; at 1.2 µM,2%
same,growth inhibition,[1]; at 3.7 µM,7%
same,growth inhibition,[1]; at 11.0 µM,12%
same,growth inhibition,[1]; at 33.0 µM,28%
same,growth inhibition,[1]; at 100.0 µM,46%
same,growth inhibition,[2]; at 1.2 µM,-6%
same,growth inhibition,[2]; at 3.7 µM,-7%
same,growth inhibition,[2]; at 11.0 µM,-8%
same,growth inhibition,[2]; at 33.0 µM,-2%
same,growth inhibition,[2]; at 100.0 µM,10%
same,growth inhibition,[3]; at 1.2 µM,-6%
same,growth inhibition,[3]; at 3.7 µM,2%
same,growth inhibition,[3]; at 11.0 µM,15%
same,growth inhibition,[3]; at 33.0 µM,25%
same,growth inhibition,[3]; at 100.0 µM,52%
same,growth inhibition,[4]; at 1.2 µM,-4%
same,growth inhibition,[4]; at 3.7 µM,-5%
same,growth inhibition,[4]; at 11.0 µM,-3%
same,growth inhibition,[4]; at 33.0 µM,4%
same,growth inhibition,[4]; at 100.0 µM,32%
same,growth inhibition,[5]; at 1.2 µM,2%
same,growth inhibition,[5]; at 3.7 µM,4%
same,growth inhibition,[5]; [17],-16%
same,growth inhibition,[5]; at 11.0 µM,13%
same,growth inhibition,[5]; at 33.0 µM,30%
same,growth inhibition,[5]; [18],47%
same,growth inhibition,[5]; at 50.0 µM,41.9%
same,growth inhibition,[5]; at 100.0 µM,52%
same,growth inhibition,[6]; at 1.2 µM,-6%
same,growth inhibition,[6]; at 3.7 µM,-3%
same,growth inhibition,[6]; [17],-15%
same,growth inhibition,[6]; at 11.0 µM,-4%
same,growth inhibition,[6]; at 33.0 µM,8%
same,growth inhibition,[6]; [18],-1%
same,growth inhibition,[6]; at 50.0 µM,28.9%
same,growth inhibition,[6]; at 100.0 µM,25%
same,growth inhibition,[7]; at 1.2 µM,-1%
same,growth inhibition,[7]; at 3.7 µM,3%
same,growth inhibition,[7]; at 11.0 µM,7%
same,growth inhibition,[7]; at 33.0 µM,17%
same,growth inhibition,[7]; at 100.0 µM,34%
same,growth inhibition,[8]; [17],-12%
same,growth inhibition,[8]; [18],52%
same,growth inhibition,[8]; at 50.0 µM,64.8%
same,growth inhibition,[9]; at 1.2 µM,1%
same,growth inhibition,[9]; at 3.7 µM,-2%
same,growth inhibition,[9]; at 11.0 µM,5%
same,growth inhibition,[9]; at 33.0 µM,16%
same,growth inhibition,[9]; at 100.0 µM,35%
same,growth inhibition,[10]; [17],-6%
same,growth inhibition,[10]; [18],29%
same,growth inhibition,[10]; at 50.0 µM,47.5%
same,growth inhibition,[11]; at 1.2 µM,-4%
same,growth inhibition,[11]; at 3.7 µM,-4%
same,growth inhibition,[11]; [17],-2%
same,growth inhibition,[11]; at 11.0 µM,-4%
same,growth inhibition,[11]; at 33.0 µM,6%
same,growth inhibition,[11]; [18],66%
same,growth inhibition,[11]; at 50.0 µM,39.5%
same,growth inhibition,[11]; at 100.0 µM,19%
same,growth inhibition,[12]; at 1.2 µM,-10%
same,growth inhibition,[12]; at 3.7 µM,-11%
same,growth inhibition,[12]; at 11.0 µM,-7%
same,growth inhibition,[12]; at 33.0 µM,-3%
same,growth inhibition,[12]; at 100.0 µM,11%
same,growth inhibition,[13]; at 1.2 µM,-6%
same,growth inhibition,[13]; at 3.7 µM,0%
same,growth inhibition,[13]; at 11.0 µM,6%
same,growth inhibition,[13]; at 33.0 µM,20%
same,growth inhibition,[13]; at 100.0 µM,38%
same,growth inhibition,[14]; at 1.2 µM,4%
same,growth inhibition,[14]; at 3.7 µM,-4%
same,growth inhibition,[14]; at 11.0 µM,12%
same,growth inhibition,[14]; at 33.0 µM,25%
same,growth inhibition,[14]; at 100.0 µM,50%
same,growth inhibition,[15]; [17],-29%
same,growth inhibition,[15]; [18],72% (active)
same,growth inhibition,[15]; at 50.0 µM,38%
same,growth inhibition,[16]; at 1.2 µM,-4%
same,growth inhibition,[16]; at 3.7 µM,4%
same,growth inhibition,[16]; at 11.0 µM,7%
same,growth inhibition,[16]; at 33.0 µM,20%
same,growth inhibition,[16]; at 100.0 µM,50%
CSc1nc(C)c(CCOC(C)=O)c(N=P(c2ccccc2)(c2ccccc2)c2ccccc2)n1,growth inhibition,[1]; at 1.2 µM,10%
same,growth inhibition,[1]; at 3.7 µM,4%
same,growth inhibition,[1]; at 11.0 µM,-3%
same,growth inhibition,[1]; at 33.0 µM,-9%
same,growth inhibition,[1]; at 100.0 µM,92% (active)
same,growth inhibition,[2]; at 1.2 µM,9%
same,growth inhibition,[2]; at 3.7 µM,5%
same,growth inhibition,[2]; at 11.0 µM,-2%
same,growth inhibition,[2]; at 33.0 µM,-3%
same,growth inhibition,[2]; at 100.0 µM,92% (active)
same,growth inhibition,[3]; at 1.2 µM,12%
same,growth inhibition,[3]; at 3.7 µM,5%
same,growth inhibition,[3]; at 11.0 µM,1%
same,growth inhibition,[3]; at 33.0 µM,1%
same,growth inhibition,[3]; at 100.0 µM,13%
same,growth inhibition,[4]; at 1.2 µM,10%
same,growth inhibition,[4]; at 3.7 µM,2%
same,growth inhibition,[4]; at 11.0 µM,-2%
same,growth inhibition,[4]; at 33.0 µM,-15%
same,growth inhibition,[4]; at 100.0 µM,90% (active)
same,growth inhibition,[5]; at 1.2 µM,7%
same,growth inhibition,[5]; at 3.7 µM,-8%
same,growth inhibition,[5]; [17],16%
same,growth inhibition,[5]; at 11.0 µM,-21%
same,growth inhibition,[5]; at 33.0 µM,-1%
same,growth inhibition,[5]; [18],42%
same,growth inhibition,[5]; at 50.0 µM,92.2% (active)
same,growth inhibition,[5]; at 100.0 µM,90% (active)
same,growth inhibition,[6]; at 1.2 µM,12%
same,growth inhibition,[6]; at 3.7 µM,8%
same,growth inhibition,[6]; [17],-14%
same,growth inhibition,[6]; at 11.0 µM,1%
same,growth inhibition,[6]; at 33.0 µM,1%
same,growth inhibition,[6]; [18],3%
same,growth inhibition,[6]; at 50.0 µM,94.3% (active)
same,growth inhibition,[6]; at 100.0 µM,90% (active)
same,growth inhibition,[7]; at 1.2 µM,9%
same,growth inhibition,[7]; at 3.7 µM,2%
same,growth inhibition,[7]; at 11.0 µM,-4%
same,growth inhibition,[7]; at 33.0 µM,-5%
same,growth inhibition,[7]; at 100.0 µM,87% (active)
same,growth inhibition,[8]; [17],-2%
same,growth inhibition,[8]; [18],22%
same,growth inhibition,[8]; at 50.0 µM,96.5% (active)
same,growth inhibition,[9]; at 1.2 µM,18%
same,growth inhibition,[9]; at 3.7 µM,10%
same,growth inhibition,[9]; at 11.0 µM,0%
same,growth inhibition,[9]; at 33.0 µM,3%
same,growth inhibition,[9]; at 100.0 µM,77% (active)
same,growth inhibition,[10]; [17],3%
same,growth inhibition,[10]; [18],86% (active)
same,growth inhibition,[10]; at 50.0 µM,74.8% (active)
same,growth inhibition,[11]; at 1.2 µM,4%
same,growth inhibition,[11]; at 3.7 µM,6%
same,growth inhibition,[11]; [17],10%
same,growth inhibition,[11]; at 11.0 µM,3%
same,growth inhibition,[11]; at 33.0 µM,3%
same,growth inhibition,[11]; [18],93% (active)
same,growth inhibition,[11]; at 50.0 µM,95.6% (active)
same,growth inhibition,[11]; at 100.0 µM,92% (active)
same,growth inhibition,[12]; at 1.2 µM,10%
same,growth inhibition,[12]; at 3.7 µM,3%
same,growth inhibition,[12]; at 11.0 µM,-4%
same,growth inhibition,[12]; at 33.0 µM,-1%
same,growth inhibition,[12]; at 100.0 µM,92% (active)
same,growth inhibition,[13]; at 1.2 µM,12%
same,growth inhibition,[13]; at 3.7 µM,5%
same,growth inhibition,[13]; at 11.0 µM,-2%
same,growth inhibition,[13]; at 33.0 µM,-2%
same,growth inhibition,[13]; at 100.0 µM,92% (active)
same,growth inhibition,[14]; at 1.2 µM,7%
same,growth inhibition,[14]; at 3.7 µM,3%
same,growth inhibition,[14]; at 11.0 µM,-4%
same,growth inhibition,[14]; at 33.0 µM,-2%
same,growth inhibition,[14]; at 100.0 µM,93% (active)
same,growth inhibition,[15]; [17],0%
same,growth inhibition,[15]; [18],23%
same,growth inhibition,[15]; at 50.0 µM,94.6% (active)
same,growth inhibition,[16]; at 1.2 µM,16%
same,growth inhibition,[16]; at 3.7 µM,12%
same,growth inhibition,[16]; at 11.0 µM,4%
same,growth inhibition,[16]; at 33.0 µM,3%
same,growth inhibition,[16]; at 100.0 µM,91% (active)
